# Measured values reported in PMC4552634, “A New Set of Chemical Starting Points with Plasmodium falciparum Transmission-Blocking Potential for Antimalarial Drug Discovery” (PLoS ONE, 2015).
# Like-named read-outs stand apart in the source and are kept apart here. Out of some 13,000 compounds screened, about 3,200 (25%) showed an effect of 50% or more. This is one part of the list.
# Tested on: P. falciparum stage V gametocytes
# Design: BacTiter-Glo ATP luminescence viability of purified stage V gametocytes in 384-well plates, per cent inhibition versus DMSO
# Conditions: 48 h, 5 µM, inhibitor
Structure (SMILES),% Inhibition,% Inhibition (% Inhibition)
Nc1nc(N)c2cc(CNc3ccc(Cl)c(Cl)c3)ccc2n1 [TCMDC-141974],-49.67%,–
Cc1ccc2c(=O)cc(CCc3cccc(F)c3F)n(CC(=O)N(Cc3ccc(-c4ccc(C(F)(F)F)cc4)cc3)C3CCN(C(C)C)CC3)c2n1 [TCMDC-141318],122.6%,–
CCOc1cc(C(=O)N[C@@H](Cc2ccccc2)[C@H](O)CNC(C)(C)c2cccc(OC)c2)cc(N2CCCS2(=O)=O)c1 [TCMDC-134403],22.2%,–
Cc1cc2c(/C=C/C(=O)NC3CCC(CCN4CCc5ccc(C#N)cc5CC4)CC3)cccc2[nH]1 (stereo not drawn) [TCMDC-139674],-23%,–
Cc1cccc2nc(-c3ccc(-c4ccc(CNCCNC(=O)c5ccnn5C)cc4)s3)[nH]c12.O=C(O)C(F)(F)F [TCMDC-133009],4.683%,–
CC(C)C[C@H](NC(=O)c1ccc(OCCN2CCOCC2)cc1)C(=O)N[C@H](/C=N/N(C)C(=O)c1ccccc1)CCc1ccccc1 [TCMDC-135854],17.32%,–
COc1ccc2nccc(N3CCN(CCNCc4ccc5c(n4)NC(=O)CO5)CC3)c2n1 [TCMDC-141968],1.504%,–
COc1cccc2cc(C(=O)N[C@@H](CC(C)C)C(=O)N[C@H](/C=N/N3C(=O)CN(Cc4ccccc4)C3=O)CCc3ccccc3)oc12 [TCMDC-136198],-10.77%,–
Cc1cc(Nc2ccncc2)n2nc(C)c(-c3ccccc3Cl)c2n1 [TCMDC-124918],99.62%,–
O=C(NCc1cccs1)[C@H](Cc1ccccc1)Nc1ccnc(NCCc2ccc(F)cc2)n1 [TCMDC-134825],42.49%,–
S=C(Nc1ccc2c(c1)OCCO2)NC1CCC(CN2CCC(c3c[nH]c4ccccc34)CC2)CC1 (stereo not drawn) [TCMDC-140187],–,28.79%
Oc1ccc(Cl)cc1Nc1nc(C(F)(F)F)nc2ccccc12 [TCMDC-125147],-61.42%,–
COc1ccc(-c2ccc(NC(=O)c3cccc(C#N)c3)cc2)cc1CN1CCCN(C)CC1 [TCMDC-132531],38.42%,–
CCCN1CCN(CCNC(=O)c2cccc(Nc3nccc(Nc4ccc(Oc5ccccc5)cc4)n3)c2)CC1 [TCMDC-138606],-54.96%,–
CCCCCCN1CCCN(Cc2ccc(C(=O)Nc3ccc(Cl)cc3)cc2)CC1 [TCMDC-136416],35.96%,–
O=C(/C=C/c1ccc(Cl)c(Cl)c1)N1CCC(CN2CCC(c3c[nH]c4ccncc34)CC2)CC1 [TCMDC-140074],108.3%,–
Cc1cccc2[nH]c(-c3ccc(-c4ccc(CN5CCCC5CN)cc4)cc3)nc12 (stereo not drawn) [TCMDC-132999],66.58%,–
O=c1ccc2ccc(F)c3c2n1CC3CN1CCC(NCc2ccc(-c3cccc(Cl)c3)nc2)CC1 (stereo not drawn) [TCMDC-134409],-72.08%,–
CC(C)CC(=O)N(Cc1ccc(-c2ccc(CNC3Cc4ccccc4C3)cc2)cc1)C1CCNCC1 [TCMDC-141449],118.6%,–
Cc1cccc2[nH]c(-c3cccc(-c4ccc(NC(=O)c5cnccc5C(F)(F)F)cc4)c3)nc12 [TCMDC-137119],66.25%,–
O=C1CC(C(=O)O)CC(=O)N1 [TCMDC-125482],13.38%,–
Cn1nc(-c2ccc(NC(=O)Nc3cc(C(F)(F)F)cc(C(F)(F)F)c3)c(F)c2)c2cnc(NCCN3CCOCC3)nc21 [TCMDC-141560],5.577%,–
O=C(Nc1ccc(OC2CCN(Cc3ccc(F)cc3)CC2)c(Cl)c1)c1ccco1 [TCMDC-133750],24.88%,–
CC(C)CC(C)NC(=O)C1Cc2c([nH]c3cc(Cl)ccc23)C2(CCN(CCc3ccccc3)CC2)N1 (stereo not drawn) [TCMDC-141298],48.04%,–
Clc1cc(Nc2ccnc3ccc(Br)cc23)ccc1Oc1ccc(Cl)c2ccccc12 [TCMDC-123834],-13.4%,–
Cc1cccc2nc(-c3ccc(-c4ccc(NC(=O)NCc5cccc(F)c5)cc4)s3)[nH]c12 [TCMDC-133286],5.156%,–

Structure (SMILES),% Inhibition,% Inhibition (% Inhibition)
CC(C)NCc1ccc(-c2ccc(-c3nc4ccc(C(F)(F)F)cc4[nH]3)cc2)cc1 [TCMDC-132741],-41.38%,–
CO/C(=C\C=C\c1cc2cc(Cl)c(Cl)cc2[nH]1)C(=O)NCC(C)(C)CN(C)C [TCMDC-139037],-32.83%,–
Cc1c(NC(=O)COc2ccc(Cl)cc2C(=O)c2cc(F)cc(C(F)(F)F)c2)ccc2ncsc12 [TCMDC-138907],4.382%,–
CCc1ccnc2c(N3CCCC3=O)cc(C(=O)N[C@@H](Cc3ccccc3)[C@H](O)CNC3CCOCC3)cc12 [TCMDC-135882],-3.363%,–
CCCCc1cc(NCC)nc(Nc2ccc(OC)cc2)n1 [TCMDC-133991],-52.54%,–
COC(=O)c1sccc1NC(=S)NC1CCC(CN2CCC(c3c[nH]c4ccccc34)CC2)CC1 (stereo not drawn) [TCMDC-140202],–,68.17%
COc1ccc(CCNCCCCCCNCCc2ccc(OC)c(OC)c2Cl)c(Cl)c1OC [TCMDC-131261],103.5%,–
CCCCCCCn1c(=N)n(CC(O)c2ccc(Cl)c(Cl)c2)c2ccccc21 (stereo not drawn) [TCMDC-124065],113.9%,–
COc1ccc(C(C(=O)NC2CCN(C[C@H](O)c3ccnc4ccc(OC)cc34)CC2)N2CCN(Cc3ccccc3)CC2)cc1 (stereo partly drawn) [TCMDC-140987],-16.46%,–
CCN(CC)CCN(Cc1ccc(-c2ccc(C(F)(F)F)cc2)cc1)C(=O)Cn1c(CCc2ccc(F)c(F)c2F)nc(=O)c2ccc(F)cc21 [TCMDC-141072],19.94%,–
COc1nc(N)ncc1C(=O)NC1CN2CCC1CC2 (stereo not drawn) [TCMDC-131574],17.61%,–
CC1CCCC(C)N1C[C@@H](O)CNS(=O)(=O)c1cccc(C(F)(F)F)c1 (stereo partly drawn) [TCMDC-134258],4.939%,–
Cc1nc(C)c(-c2ccc(Oc3ccc(OC(F)(F)F)cc3)cc2)c(OC(=O)c2ccc(CN(C)C)cc2)c1Cl [TCMDC-137382],68.19%,–
OC1CCCN(Cc2ccc(-c3ccc(-c4nc5ccc(F)cc5[nH]4)s3)cc2)C1 (stereo not drawn) [TCMDC-133821],-16.69%,–
COC(=O)C(=C(C)C)N1C(=O)[C@@H](NC(=O)OCc2ccccc2)[C@H]1SS[C@@H]1[C@H](NC(=O)OCc2ccccc2)C(=O)N1C(C(=O)OC)=C(C)C [TCMDC-132119],84.32%,–
COc1ccc2nccc([C@@H](O)CN3CCC(NCCOc4ccc(F)cc4[N+](=O)[O-])CC3)c2c1 [TCMDC-140659],-1.987%,–
CC(CC(=O)NCC1(c2ccc(F)cc2Cl)CCOCC1)C(=O)c1ccc(Cl)cc1 (stereo not drawn) [TCMDC-134256],68.04%,–
Cc1cccc2nc(-c3ccc(-c4cccc(NC(=O)Nc5ccc(Cl)c(Cl)c5)c4)s3)[nH]c12 [TCMDC-133272],-3.418%,–
COc1ccc2nccc(NC(=O)N3CCC(NCCOc4cc(F)cc(F)c4)CC3)c2n1 [TCMDC-140666],29.69%,–
Cc1ccc(NC(=O)c2ccc3ncccc3c2)cc1OC1CCN(Cc2ccc(F)cc2)C1 (stereo not drawn) [TCMDC-133759],-2.086%,–
O=C(/C=C/c1ccc(Cl)cc1)NCCCCCN1CCN(C(=O)Nc2ccc(Cl)c(C(F)(F)F)c2)CC1 [TCMDC-136093],12.32%,–
Fc1ccc2nc(-c3ccc(-c4cccc(CN5CCC(CCN6CCCCC6)CC5)c4)cc3)[nH]c2c1 [TCMDC-133933],114%,–
Cn1cnc(CCNC(=O)c2ccc(-c3cccc(-c4nc5cc(F)ccc5[nH]4)c3)cc2)c1 [TCMDC-132497],-1.156%,–
COc1cc2nc(N3CCC(CNC(=O)c4ccc(-c5ccc(C(=O)N(C)C)cc5O)cc4)CC3)nc(N)c2cc1OC [TCMDC-138752],72.56%,–
O=C(C=Cc1ccccc1)Nc1ccc(C#CC=Cc2ccc(NC(=O)C=Cc3ccccc3)cc2)cc1 [TCMDC-125718],-11.21%,–
OC[C@H](Nc1nc(C(Oc2ccccc2)c2ccccc2)nc2[nH]ncc12)c1ccccc1 (stereo partly drawn) [TCMDC-136552],43.31%,–

Structure (SMILES),% Inhibition,% Inhibition (% Inhibition)
CCCC1(NC[C@@H](O)[C@H](Cc2ccccc2)NC(=O)c2cc(NCC)cc(N3CCCCS3(=O)=O)c2)CCC1 [TCMDC-135374],23.04%,–
CCN(CC)CCN(Cc1ccc(-c2ccc(C(F)(F)F)cc2)cc1)C(=O)Cn1c(CCc2ccc(F)c(C#N)c2)nc(=O)c2ccccc21 [TCMDC-140957],85.6%,–
CC(C)Cn1c(Sc2ccc(C#N)c([N+](=O)[O-])c2)nnc1-c1cccc(Cl)c1 [TCMDC-135580],40.84%,–
O=C(NC1CCC(CN2CCC(c3c[nH]c4ccccc34)CC2)CC1)c1cn(Cc2ccccc2)c2ccccc12 (stereo not drawn) [TCMDC-139888],107.9%,–
CS(=O)(=O)c1ccc(CCNCc2ccc(-c3ccc(CN(C(=O)c4ccco4)C4CCN(Cc5ccccc5)CC4)cc3)nc2)cc1 [TCMDC-141510],87.45%,–
COc1ccc(-c2cc(-c3nc4ccc(CN)cc4[nH]3)c(=O)n(C)c2)cc1OC [TCMDC-135048],18.44%,–
CCN(CCCN1CCCCC1)c1cc(C)nc(Nc2cc(Cl)ccc2C)n1 [TCMDC-132446],50.43%,–
S=C(Nc1ccc2c(c1)OCCO2)NC1CCC(CN2CCC(c3c[nH]c4ccccc34)CC2)CC1 (stereo not drawn) [TCMDC-140205],–,-9.163%
Nc1nccc2ccc(-c3cccnc3)cc12 [TCMDC-136599],30.25%,–
O=C(NC1CC1)c1cnc(N2CCN(Cc3c(F)cccc3Cl)CC2)c(Cl)c1 [TCMDC-134607],20.64%,–
COc1cc2c(cc1S(=O)(=O)c1ccc(NC(=O)c3ccc4ccccc4c3)cc1)CCN(C)CC2 [TCMDC-133792],8.081%,–
COC(=O)c1sccc1NC(=S)NC1CCC(CN2CCC(c3c[nH]c4ccccc34)CC2)CC1 (stereo not drawn) [TCMDC-140184],–,87.69%
COc1ccc(CC(=O)NC(CCCN2CCC3(CC2)OCc2ccccc23)c2ccc(Cl)c(Cl)c2)cc1 (stereo not drawn) [TCMDC-141898],-52.62%,–
O=C(Nc1ccccc1)N(Cc1cccc(-c2ccc(CNC3CCCC3)cc2)c1)C1CCN(Cc2ccccc2)CC1 [TCMDC-140589],100.6%,–
c1ccc(CN2CCC(NCc3ccc(-c4ccc(CNCc5cccnc5)cn4)cc3)CC2)cc1 [TCMDC-141613],-15.37%,–
OCC1CCN(Cc2ccc(-c3ccc(-c4nc5ccc(C(F)(F)F)cc5[nH]4)cc3)cc2)CC1 [TCMDC-133124],-13.18%,–
NC(=NC1CC1)c1ccc2nc(CCCCCc3nc4ccc(C(N)=NC5CC5)cc4[nH]3)[nH]c2c1 [TCMDC-137236],9.891%,–
O=S(=O)(NC1CCN(c2ccnc3cc(Cl)ccc23)C1)c1cccs1 (stereo not drawn) [TCMDC-133398],1.762%,–
CCCC(C)NC(=O)[C@H]1CNCCN1C(=O)CCCc1ccccc1 (stereo partly drawn) [TCMDC-141270],1.864%,–
COc1ccc(CCNCCCCCCNCCc2ccc(Cl)cc2)c(Cl)c1OC [TCMDC-131272],114.1%,–
O=C(NC1CCCC1)c1cc2c(=O)n3ccccc3nc2nc1NCCc1ccccc1 [TCMDC-125350],42.55%,–
O=C(/C=C/c1ccc(Cl)c(Cl)c1)N1CCN(C(=O)Nc2cccc(C(F)(F)F)c2)CC1 [TCMDC-135944],-35.14%,–
Clc1ccc(CNc2ccnc(NCCc3coc4ccccc34)n2)c(Cl)c1 [TCMDC-135113],37.58%,–
Clc1ccc2c(Cl)c(CNCCCNc3nc4ccccc4[nH]3)[nH]c2c1 [TCMDC-139967],-22.32%,–
c1cc(CN2CCN(c3ccncc3)CC2)cc(-c2ccc(-c3nc4ccccc4[nH]3)cc2)c1 [TCMDC-132921],36.65%,–
CN(C)CCN(C)Cc1ccc(-c2ccc(NS(=O)(=O)c3cccc4cccnc34)cc2)cc1 [TCMDC-136474],21.58%,–
